Reference: PubChem BioAssay (NCATS)
Inconclusive results are not listed. Values without a mark were called inactive. Calls follow the shape of the dose curve; as a rule, active = well fitted activation curve with a large enough effect; inconclusive = small, poorly fitted or top-dose-only effect; inactive = flat fitted curve, though single readings scatter.

Molecular target: Nuclear receptor subfamily 1 group I member 3 (Homo sapiens) (UniProt Q14994)
Experiment: Primary qHTS for agonist of constitutive androstane receptor (CAR) against the NCATS DSHEA and TCM libraries (AID 1794839);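 also: HepG2 cells expressing human CAR with a CYP2B6 reporter plus PK11195 antagonist; 0% is about no effect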
Settings: CAR agonist reporter cells, qHTS luminescence, CAR antagonist co-added at 0.75 µM; series mostly up to 40 µM; activation: at the top concentration
Method in brief: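 Luminescence from ONE-Glo luciferase was the agonist read-out in HepG2-CYP2B6-hCAR cells exposed 24 h to test substances. Wells also held the CAR antagonist PK11195 at 0.75 µM final. Viability was by CellTiter-Fluor fluorescence.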

Sequence of Nuclear receptor subfamily 1 group I member 3 (Homo sapiens) (Q14994 whole entry, looked up): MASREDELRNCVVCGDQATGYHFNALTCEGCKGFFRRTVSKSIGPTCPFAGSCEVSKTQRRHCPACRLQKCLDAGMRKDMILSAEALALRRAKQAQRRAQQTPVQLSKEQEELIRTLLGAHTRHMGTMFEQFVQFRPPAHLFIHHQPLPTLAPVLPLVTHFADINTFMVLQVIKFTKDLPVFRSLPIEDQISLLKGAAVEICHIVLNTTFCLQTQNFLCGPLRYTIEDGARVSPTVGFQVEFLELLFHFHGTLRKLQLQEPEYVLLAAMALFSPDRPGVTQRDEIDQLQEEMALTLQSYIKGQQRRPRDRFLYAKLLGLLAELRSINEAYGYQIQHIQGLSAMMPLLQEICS

SMILES	activation
O=C(/C=C/c1ccc(O)c(O)c1)O[C@@H]1CC(C(=O)O)=C[C@@H](O)[C@H]1O	-11.1%
CC(C)=CCCC(C)(OC1OC(COC2OC(CO)C(O)C2O)C(O)C(O)C1O)C1CCC2(C)C1C(O)CC1C3(C)CCC(OC4OC(CO)C(O)C(O)C4OC4OC(CO)C(O)C(O)C4O)C(C)(C)C3CCC12C (stereo not given)	4.13%
CC[C@H](CC[C@@H](C)[C@H]1CCC2C3CCC4C[C@@H](O)CC[C@]4(C)C3CC[C@@]21C)C(C)C (stereo not given in full)	-18.9%
O=C(O)CC(O)(C(=O)O)C(O)C(=O)O (stereo not given)	-16.3%
CCCCCC(=O)CC	3.77% [at 121 µM]
C=C1CC[C@H](O)C/C1=C\C=C1/CCC[C@]2(C)[C@@H]([C@H](C)CC[C@H](C)C(C)C)CC[C@@H]12	13.8%
CC1(C)C2CCC1(C)C(O)C2 (stereo not given)	-16.5%
O[C@@H]1[C@@H](O)[C@H](OC/C=C/c2ccccc2)O[C@H](CO[C@@H]2OC[C@H](O)[C@H](O)[C@H]2O)[C@H]1O	-11.9%
CC(=O)O[C@H]1[C@H](O[C@H]2CC[C@]34C[C@]35CC[C@]3(C)[C@@H]([C@@]6(C)CC[C@@H](C(C)(C)O)O6)[C@@H](O)C[C@@]3(C)[C@@H]5C[C@H](O[C@@H]3O[C@H](CO)[C@@H](O)[C@H](O)[C@H]3O)[C@H]4C2(C)C)OC[C@@H](O)[C@@H]1O	-15.7%
OCC1=C[C@@H](O)[C@@H]2C=CO[C@@H](OC3O[C@H](CO)[C@@H](O)[C@H](O)[C@H]3O)[C@H]12 (stereo not given in full)	5.7%
CCCCCCCCCC=O	-13.3% [at 68.2 µM]
CC(=O)OC1CC2CCC1(C)C2(C)C (stereo not given)	-23.7%
CC(C)=CCCC(C)=CCCC(C)=CCCC=C(C)CCC=C(C)CCC=C(C)C	-24.2%
CCCCCCCCCCCCCCCCCCCCCCCCCCCCCCO	-23.2% [at 5 µM]
CC(C)c1ccc(C=O)cc1	-28.9% [at 68.2 µM]
O=Cc1ccccc1O	-17.6% [at 68.2 µM]
CC/C=C\C/C=C\C/C=C\C/C=C\CCCCC(=O)O	-23.1% [at 5 µM]
C=C1C[C@@]23CC[C@H]4[C@@](C)(CCC[C@@]4(C)C(=O)O[C@@H]4O[C@H](CO)[C@@H](O)[C@H](O)[C@H]4O)[C@@H]2CC[C@]1(O[C@@H]1O[C@H](CO)[C@@H](O)[C@H](O[C@@H]2O[C@H](CO)[C@@H](O)[C@H](O)[C@H]2O)[C@H]1O[C@@H]1O[C@@H](C)[C@H](O)[C@@H](O)[C@H]1O)C3	7.18%
C=C1C[C@]23CC[C@H]4[C@@](C)(CCC[C@@]4(C)C(=O)O)[C@@H]2CC[C@@]1(O[C@@H]1O[C@H](CO)[C@@H](O)[C@H](O)[C@H]1O[C@@H]1O[C@H](CO)[C@@H](O)[C@H](O)[C@H]1O)C3	-26.2%
Cc1ccc(C(C)C)cc1	0.252% [at 68.2 µM]
Cc1ncc(COP(=O)(O)O)c(C)c1O	2.89%
OCCc1ccc(O)cc1	-27.7% [at 68.2 µM]
CN(CC(=O)O)C(=N)N	-18.4% [at 121 µM]
COc1ccc(C(=O)O)cc1	-28.4% [at 68.2 µM]
CC(C)(O)[C@@H]1CC[C@](C)([C@@H]2[C@H](O)C[C@]3(C)C4C[C@@H](O[C@H]5O[C@@H](CO)[C@H](O)[C@@H](O)[C@@H]5O)C5C(C)(C)[C@H](O[C@H]6OC[C@H](O)[C@@H](O)[C@@H]6O)CC[C@]56CC46CC[C@@]23C)O1 (stereo not given in full)	-22.2%
C=CC(=C)CCC=C(C)C	-3.4%
CC1=CCC(O)(C(C)C)CC1 (stereo not given)	-22.4% [at 68.2 µM]
CCCCCC/C=C\CCCCCCCC(=O)O	-16.5%
CC(C)=CCC[C@](C)(O[C@@H]1O[C@H](CO)[C@@H](O)[C@H](O)[C@H]1O)[C@H]1CC[C@]2(C)[C@@H]1[C@H](O)C[C@@H]1[C@@]3(C)CC[C@H](O)C(C)(C)[C@@H]3[C@@H](O[C@@H]3O[C@H](CO)[C@@H](O)[C@H](O)[C@H]3O[C@@H]3O[C@@H](C)[C@H](O)[C@@H](O)[C@H]3O)C[C@]12C	-16.8%
C[C@@H]1O[C@@H](OC[C@H]2OC(Oc3c(-c4ccc(O)c(O)c4)oc4cc(O)cc(O)c4c3=O)[C@H](O)[C@@H](O)[C@@H]2O)[C@H](O)[C@H](O)[C@H]1O (stereo not given in full)	-25%
